# Source: PubChem BioAssay
# Values without a mark were called inactive. Activity calls are given as the source filed them.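 Rule for the calls, unless noted: active = mean inhibition above 46.68%, the untreated control wells mean plus 3 SD; inactive = the rest.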
# Tests used:
# [1] = target: Nuclear receptor coactivator 1 (Homo sapiens) (UniProt Q15788); experiment: NCOA1 GAL4-fusion reporter inhibition – cell-based, luminescence, quadruplicate, confirmation (AID 588820); conditions: HEK293 GAL4-SRC1 luciferase reporter, at 3.6 µM, active compounds read high;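 note: 0% = DMSO wells and 100% = gossypol 36 µM treated wells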
# Nuclear receptor coactivator 1 (Homo sapiens), sequence (Q15788 whole entry, looked up, the tested form may be a part): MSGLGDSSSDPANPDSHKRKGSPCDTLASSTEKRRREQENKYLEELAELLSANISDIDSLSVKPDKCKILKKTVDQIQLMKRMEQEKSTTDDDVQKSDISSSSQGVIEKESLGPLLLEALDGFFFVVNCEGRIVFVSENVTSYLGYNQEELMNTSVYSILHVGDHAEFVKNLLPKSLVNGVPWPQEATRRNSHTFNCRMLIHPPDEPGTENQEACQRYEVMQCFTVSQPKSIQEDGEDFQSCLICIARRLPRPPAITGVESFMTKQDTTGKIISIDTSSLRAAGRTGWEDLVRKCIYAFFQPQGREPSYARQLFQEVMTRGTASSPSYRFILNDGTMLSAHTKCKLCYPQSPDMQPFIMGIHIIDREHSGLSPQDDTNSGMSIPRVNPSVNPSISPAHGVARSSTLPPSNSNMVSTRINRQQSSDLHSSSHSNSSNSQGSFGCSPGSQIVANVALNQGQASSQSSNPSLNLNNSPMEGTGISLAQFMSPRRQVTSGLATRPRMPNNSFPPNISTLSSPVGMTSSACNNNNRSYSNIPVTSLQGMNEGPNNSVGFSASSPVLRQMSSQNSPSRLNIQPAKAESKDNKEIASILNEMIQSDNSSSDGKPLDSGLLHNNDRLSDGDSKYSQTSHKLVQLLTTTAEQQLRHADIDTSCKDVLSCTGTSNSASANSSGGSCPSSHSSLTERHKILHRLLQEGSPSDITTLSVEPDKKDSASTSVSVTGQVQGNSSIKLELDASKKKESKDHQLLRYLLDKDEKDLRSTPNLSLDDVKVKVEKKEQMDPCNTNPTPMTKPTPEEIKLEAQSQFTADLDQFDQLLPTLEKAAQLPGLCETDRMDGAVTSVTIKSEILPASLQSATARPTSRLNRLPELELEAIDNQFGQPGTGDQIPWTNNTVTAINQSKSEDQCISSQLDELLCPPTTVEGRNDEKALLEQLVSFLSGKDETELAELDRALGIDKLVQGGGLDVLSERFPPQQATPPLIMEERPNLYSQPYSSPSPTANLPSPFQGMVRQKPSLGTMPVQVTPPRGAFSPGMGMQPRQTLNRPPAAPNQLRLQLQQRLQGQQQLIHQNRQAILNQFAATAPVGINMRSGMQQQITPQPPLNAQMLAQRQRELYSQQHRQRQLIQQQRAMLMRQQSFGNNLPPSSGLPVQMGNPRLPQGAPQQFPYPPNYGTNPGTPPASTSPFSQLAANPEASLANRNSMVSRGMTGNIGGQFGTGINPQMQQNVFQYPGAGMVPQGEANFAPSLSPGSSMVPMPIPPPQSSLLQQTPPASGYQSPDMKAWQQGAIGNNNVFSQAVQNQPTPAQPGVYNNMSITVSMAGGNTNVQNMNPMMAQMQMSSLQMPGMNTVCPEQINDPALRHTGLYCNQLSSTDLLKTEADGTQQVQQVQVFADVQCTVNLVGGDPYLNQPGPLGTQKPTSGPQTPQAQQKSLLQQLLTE
# [2] = repression of VP16-driven luciferase reporter – cell-based, luminescence, high throughput, counter-screen for SRC1 inhibitor project (AID 588824; in the data active = inhibition above about 25%); conditions: cell-based VP16 transactivation luciferase luminescence; at 3.6 µM; active compounds read high
# [3] = target: Nuclear receptor coactivator 3 (Homo sapiens) (UniProt Q9Y6Q9); experiment: NCOA3 GAL4-fusion reporter inhibition – cell-based, luminescence, quadruplicate, confirmation (AID 588792;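 active = mean inhibition over 43.08%, the solvent-only control mean plus 3 SD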;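 note: 0% = DMSO treated cells and 100% = gossypol at 36 µM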); conditions: HEK293 GAL4-SRC3 luciferase reporter, at 3.6 µM, active compounds read high
# Nuclear receptor coactivator 3 (Homo sapiens), sequence (Q9Y6Q9 whole entry, looked up, the tested form may be a part): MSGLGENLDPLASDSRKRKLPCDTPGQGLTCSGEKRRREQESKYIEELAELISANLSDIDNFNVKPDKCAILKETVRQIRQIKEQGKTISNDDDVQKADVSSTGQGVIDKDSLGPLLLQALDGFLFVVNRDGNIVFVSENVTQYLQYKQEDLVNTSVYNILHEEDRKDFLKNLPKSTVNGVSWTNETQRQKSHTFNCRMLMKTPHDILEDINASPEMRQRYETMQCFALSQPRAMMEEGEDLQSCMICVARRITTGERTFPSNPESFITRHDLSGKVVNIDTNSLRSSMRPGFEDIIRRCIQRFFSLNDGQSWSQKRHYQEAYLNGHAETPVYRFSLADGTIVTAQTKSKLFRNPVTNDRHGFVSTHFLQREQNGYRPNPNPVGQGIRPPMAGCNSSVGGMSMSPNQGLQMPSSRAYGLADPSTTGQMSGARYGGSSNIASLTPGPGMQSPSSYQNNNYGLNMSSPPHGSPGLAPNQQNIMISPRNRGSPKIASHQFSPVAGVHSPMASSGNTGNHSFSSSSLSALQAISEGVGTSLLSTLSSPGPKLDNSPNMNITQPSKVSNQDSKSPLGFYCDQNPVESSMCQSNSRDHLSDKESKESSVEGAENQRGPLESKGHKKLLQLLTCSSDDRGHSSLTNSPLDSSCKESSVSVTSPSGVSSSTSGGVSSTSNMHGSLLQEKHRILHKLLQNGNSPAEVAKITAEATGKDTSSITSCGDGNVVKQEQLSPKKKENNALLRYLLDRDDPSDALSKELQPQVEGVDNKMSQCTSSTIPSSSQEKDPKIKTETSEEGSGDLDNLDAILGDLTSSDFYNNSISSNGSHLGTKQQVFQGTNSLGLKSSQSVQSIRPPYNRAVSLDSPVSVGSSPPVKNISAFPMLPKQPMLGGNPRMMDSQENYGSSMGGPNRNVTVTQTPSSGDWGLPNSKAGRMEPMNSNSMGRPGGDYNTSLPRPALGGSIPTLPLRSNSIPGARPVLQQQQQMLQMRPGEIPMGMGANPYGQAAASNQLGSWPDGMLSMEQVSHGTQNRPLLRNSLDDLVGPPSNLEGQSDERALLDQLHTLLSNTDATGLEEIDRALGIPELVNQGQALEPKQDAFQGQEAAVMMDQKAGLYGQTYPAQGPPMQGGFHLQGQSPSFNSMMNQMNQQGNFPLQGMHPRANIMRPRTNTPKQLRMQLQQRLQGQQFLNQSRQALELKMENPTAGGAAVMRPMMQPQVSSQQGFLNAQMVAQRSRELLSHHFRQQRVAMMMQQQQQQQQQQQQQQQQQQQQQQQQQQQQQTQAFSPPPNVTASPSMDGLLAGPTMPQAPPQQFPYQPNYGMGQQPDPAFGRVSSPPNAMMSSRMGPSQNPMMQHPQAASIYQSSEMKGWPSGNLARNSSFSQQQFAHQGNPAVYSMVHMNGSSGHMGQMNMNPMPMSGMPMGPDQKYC
# [4] = test system: transactivating tegument protein VP16 (Human herpesvirus 1), Gal4-VP16 luciferase reporter; experiment: repression of VP16-driven luciferase reporter – cell-based, luminescence, high throughput, counter-screen for SRC3 inhibitor project (AID 588794; in the data active = inhibition above about 30%); conditions: mammalian cells, at 3.6 µM, active compounds read high
# [5] = test system: transactivating tegument protein VP16 (Human herpesvirus 1); experiment: compounds suppressing VP16-driven luciferase signal – cell-based, luminescence, single concentration, counter-screen for SRC2 inhibitor project (AID 652007; in the data active = inhibition above about 36%); conditions: cell-based VP16 transactivation luciferase reporter, at 8.9 µM, active compounds read high
# [6] = target: Nuclear receptor coactivator 2 (Homo sapiens) (UniProt Q15596); experiment: inhibition of GAL4-SRC2 driven luciferase expression – cell-based, luminescence, HEK293, triplicate, confirmation (AID 652008;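 active = mean inhibition above 46.5%, the solvent-only control mean plus 3 SD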;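 note: 0% = DMSO-treated cells and 100% = Gossypol at 36 µM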); conditions: HEK293 GAL4-SRC2 luciferase reporter, at 8.9 µM, active compounds read high
# Nuclear receptor coactivator 2 (Homo sapiens), sequence (Q15596 whole entry, looked up, the tested form may be a part): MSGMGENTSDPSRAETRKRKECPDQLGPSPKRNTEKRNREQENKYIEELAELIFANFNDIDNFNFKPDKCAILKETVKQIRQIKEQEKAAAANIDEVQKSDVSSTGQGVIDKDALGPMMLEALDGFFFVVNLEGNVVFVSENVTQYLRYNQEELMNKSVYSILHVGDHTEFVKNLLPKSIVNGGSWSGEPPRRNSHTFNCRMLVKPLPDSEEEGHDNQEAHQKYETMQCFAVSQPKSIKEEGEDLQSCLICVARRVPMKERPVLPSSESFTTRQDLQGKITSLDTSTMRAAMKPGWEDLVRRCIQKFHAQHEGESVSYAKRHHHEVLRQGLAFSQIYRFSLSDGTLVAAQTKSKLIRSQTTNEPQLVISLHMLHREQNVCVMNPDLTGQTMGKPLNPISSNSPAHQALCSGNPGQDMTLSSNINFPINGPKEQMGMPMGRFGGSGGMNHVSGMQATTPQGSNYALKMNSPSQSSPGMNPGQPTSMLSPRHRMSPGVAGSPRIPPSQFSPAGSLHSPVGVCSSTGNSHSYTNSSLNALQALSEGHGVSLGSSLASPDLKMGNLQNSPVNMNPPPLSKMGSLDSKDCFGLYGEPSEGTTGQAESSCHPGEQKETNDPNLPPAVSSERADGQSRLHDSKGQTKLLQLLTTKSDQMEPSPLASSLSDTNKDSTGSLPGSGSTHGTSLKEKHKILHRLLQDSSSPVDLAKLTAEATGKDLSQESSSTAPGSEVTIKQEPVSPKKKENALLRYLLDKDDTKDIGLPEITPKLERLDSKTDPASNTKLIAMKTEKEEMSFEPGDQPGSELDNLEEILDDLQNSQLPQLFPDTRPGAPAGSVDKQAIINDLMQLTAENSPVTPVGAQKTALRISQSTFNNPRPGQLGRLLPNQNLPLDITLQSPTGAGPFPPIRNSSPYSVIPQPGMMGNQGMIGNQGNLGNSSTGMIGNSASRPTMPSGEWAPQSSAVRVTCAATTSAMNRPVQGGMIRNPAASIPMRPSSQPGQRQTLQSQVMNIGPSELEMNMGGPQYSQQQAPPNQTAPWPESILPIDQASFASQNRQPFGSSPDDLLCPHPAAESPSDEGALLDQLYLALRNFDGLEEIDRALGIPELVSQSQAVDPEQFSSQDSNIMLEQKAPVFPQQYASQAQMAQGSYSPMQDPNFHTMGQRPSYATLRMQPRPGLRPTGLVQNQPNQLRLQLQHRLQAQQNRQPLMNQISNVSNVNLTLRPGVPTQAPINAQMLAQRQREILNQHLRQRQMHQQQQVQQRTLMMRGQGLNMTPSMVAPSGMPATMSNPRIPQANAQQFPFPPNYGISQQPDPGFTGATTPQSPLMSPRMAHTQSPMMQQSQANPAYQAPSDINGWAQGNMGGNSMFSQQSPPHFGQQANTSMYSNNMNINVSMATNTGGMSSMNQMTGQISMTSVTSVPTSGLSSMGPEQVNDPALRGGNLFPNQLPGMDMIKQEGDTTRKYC
compound,measurement,setting,value
COC(=O)c1sc2cnccc2c1N,inhibition,[1],21.5%
same,inhibition,[2],4.54%
O=C(Cc1ccc(Cl)cc1)c1c[nH]c(C(=O)NCc2cccnc2)c1,inhibition,[3],95.9% (active)
same,inhibition,[4],56% (active)
same,inhibition,[5],93.5% (active)
same,inhibition,[6],95.2% (active)
Cc1cccc(Nc2nc(N)nc(CCl)n2)c1C,inhibition,[3],62.8% (active)
same,inhibition,[4],31.1% (active)
same,inhibition,[5],14.2%
same,inhibition,[6],55.7% (active)
Cc1nnc(SC(=O)N2c3ccccc3Sc3ccccc32)s1,inhibition,[3],80.8% (active)
same,inhibition,[4],28.2%
same,inhibition,[5],37.9% (active)
same,inhibition,[6],60.4% (active)
Cc1nc([N+](=O)[O-])c(Sc2nc3ccccc3[nH]2)n1Cc1ccccc1,inhibition,[3],16.1%
same,inhibition,[4],6.02%
same,inhibition,[5],-3.82%
same,inhibition,[6],32.5%
CCN1CCN(c2ccc(S(=O)(=O)N3CCOCC3)cc2NC(=O)c2cc(Cl)nc3ccccc23)CC1,inhibition,[1],-18.2%
same,inhibition,[2],1.55%
COc1ccc(COC(=O)C2=C(C)NC(=O)NC2c2ccc(F)cc2)cc1 (configuration not stated),inhibition,[3],34.1%
same,inhibition,[4],28.1%
same,inhibition,[5],10.2%
same,inhibition,[6],31.4%
Cc1ccc(-c2c[n+]3c(n2-c2ccccc2)CCC3)cc1,inhibition,[1],10.5%
same,inhibition,[2],20.3%
CCN(CC)S(=O)(=O)c1cc(NC(=O)C2CCN(c3ncnc4sc(C)c(C)c34)CC2)ccc1Cl,inhibition,[1],3.49%
same,inhibition,[2],34.4% (active)
O=C(Nc1ccc(OCC(F)(F)C(F)F)c(C(F)(F)F)c1)c1ccccc1O,inhibition,[1],-35.3%
same,inhibition,[2],6.93%
CCOc1ccc(NC(=O)c2ccc(CN3CCc4ccccc4C3)cc2)cc1,inhibition,[1],-25.7%
same,inhibition,[2],36.5% (active)
